SMILES strings stand for the structures. Compounds without any hit were thinned out: in the full panel of roughly 79,000, 15% have a hit. Values without a mark were called inactive. No stated cut-off is given here; in the data, active means growth inhibition above about 70%; inactive means the rest.

The experiment in a line: NCI Yeast Anticancer Drug Screen. Data for the cln2 rad14 strain (AID 165).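 Further: 0% = growth equal to vehicle treated cultures.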 Conditions: S. cerevisiae cln2 rad14 strain, at 50.0 µM, hits give high values. Here is the method:
Growth inhibition of yeast strains with defined genetic alterations is measured as a screen for potential anti-cancer activity. Selected strains with alterations in DNA damage repair or cell cycle control were exposed to compounds and growth inhibition was measured relative to vehicle treated controls. The strain used in this assay is cln2 rad14
For the compound `NC(Cc1c[nH]c2ccc(Br)cc12)C(=O)O` (stereo not given), the growth inhibition is 5.4%. In the case of `Cc1ccc(S(=O)(=O)OCCOCCOc2ccc(C(C)(C)CC(C)(C)C)cc2)cc1`, the growth inhibition is 4.3%.

With `CCOC(=O)c1nc2ccc(C(F)(F)F)cc2nc1NCc1ccc(OC)cc1`, the growth inhibition was 17.2%. Turning to `O=CNc1ccccc1Cc1ccccc1`, the growth inhibition is 7.85%.

In the case of `Cc1cc(C)nc(C)c1`, the growth inhibition was -11.1%. Under `CC(=O)NC1C(OCc2ccccc2)OC(CO)C(O)C1OCc1ccccc1` (stereo not given) stands -24.1%; under `CC1CCOC(c2ccc(O)cc2)O1` (stereo not given), -29.3%. Regarding `CCOC(=O)C(=[N+]=[N-])C(O)C1OC(c2ccccc2)OCC1O` (stereo not given), the growth inhibition is 22.1%. `CCCCCCCCCCCCc1ccc(CS)cc1`: the growth inhibition is -1.7%. For the compound `O=C(O)c1ccc(OC2CCCCC2)cc1`, the growth inhibition was 18.6%. Under `CC1OC(OC2C(OC(=O)[C@@H]3CC(C)(C)C[C@H]4C5=CC[C@@H]6[C@@]7(C)C[C@H](O)[C@H](OC8OC(CO)C(O)C(O)C8O)[C@@](C)(CO)[C@@H]7[C@H](O)C[C@@]6(C)[C@]5(C)CC[C@@]34C)OCC(O)C2O)C(O)C(O)C1O` (stereo not given in full) stands -14.2%.

Consider `COc1cc2c(cc1OC)C(N)CC2=O` (stereo not given), for which the growth inhibition is 3.65%.

Take `S=c1nc[nH]c2c1CNC2`: the growth inhibition was 1.7%. For `CS(=O)(=O)OCCCCOS(C)(=O)=O`, the growth inhibition was 2%.

`CC(=O)OC1CCC2(C)C(=CCC3C2CCC2(C)C(C(C)C(=O)O)CCC32)C1` (stereo not given): the growth inhibition was -10.2%. In the case of `Cc1ccc(C(=O)N/N=C/c2ccccc2Cl)cc1`, the growth inhibition was -20.4%. In the case of `CCOC(=O)C1SC(=Nc2ccc(C)c(C)c2)N=C1C` (stereo not given), the growth inhibition is 19.7%. Consider `COC(=O)/C(C#N)=C\N1CCNC1=S`, for which the growth inhibition is -15.9%.

For `N#Cc1c(-c2ccc(Cl)cc2)c2c(n(C3OC(CO)C(O)C(O)C3O)c1=S)CCC2` (stereo not given), the growth inhibition is 31.9%. Regarding `COC(=O)C1OC1C(=O)OC` (stereo not given), the growth inhibition was -28.9%. `CCOc1ccc(NC(=O)c2c(N/N=C/c3ccc(OC)cc3)nc(=O)[nH]c2C)cc1`: the growth inhibition is -8.7%. Regarding `Cc1cc(N=Nc2c(O)c3ccccc3[nH]c2=O)ccc1N=Nc1ccc(C(=O)O)cc1`, the growth inhibition was 1.1%.

Turning to `S=c1cc(-c2ccccc2)oc2ccccc12`, the growth inhibition is 6.85%. Under `Cc1cc(Cl)ccc1NC(=O)C(=O)C(C(=O)c1ccccc1)C1OC(=O)c2ccccc21` (stereo not given) stands 14.6%; under `COc1ccc(C(O)Cc2cc(=O)cc(-c3ccccc3)[nH]2)cc1` (stereo not given), -40.3%. For `Fc1ccc2nncc(SCc3ccc(Cl)cc3)c2c1`, the growth inhibition was -22.4%.

Regarding `O=C1CC(c2ccccc2)Oc2cc(O)cc(O)c21` (stereo not given), the growth inhibition is 22.6%. `C/C([O-])=C(/c1nc(-c2ccc([N+](=O)[O-])o2)no1)[n+]1cc(C)ccc1C`: the growth inhibition is 21.3%. For the compound `CC1(C)CCNc2ccccc2S1`, the growth inhibition was -25.9%.

For the compound `CCOC(=O)c1ccc(NC(=S)NC(=O)c2cccc([N+](=O)[O-])c2)cc1`, the growth inhibition is -12.8%.

With `C=CC(C)(C)/C=C/C=O`, the growth inhibition is 5.65%. As for `COc1ccc(/C=N/NC=O)cc1OC`, the growth inhibition is 1.45%. The result for `N#C[C@H]1CC2C=CC1C2` (stereo not given in full) reads 8.2%; that for `Oc1ccc(Br)cc1C1Nc2ccccc2S1` (stereo not given), -28.3%. Turning to `CC(=O)Nc1ccc2c(c1)CCCC2`, the growth inhibition is -71.6%. Regarding `CC(C)(C)NN=C1C(C)(C)C(=NNC(C)(C)C)C1(C)C`, the growth inhibition was 13.9%. As to `N#Cc1c(-c2ccccc2)c(-c2ccccc2)cc2c(=O)c3ccc(Cl)cc3[nH]c12`, the growth inhibition was 12.4%. As for `C(CC1CCNCC1)CC1CCNCC1`, the growth inhibition was -23.8%. On to `C[n+]1ccc(CCC(=O)Nc2ccccc2)cc1`, for which the growth inhibition was 0.3%. On to `CC(=O)OC1CC(OC(C)=O)C(OC(C)=O)C(C)O1` (stereo not given), for which the growth inhibition was -15.7%.

For the origin of these results see PubChem BioAssay (NCI).
